Reference: ChEMBL document CHEMBL1961873, “Compounds: GSK PKIS; Assays: Nanosyn kinase panel” (2012)

How the values were obtained:
[1] = target: Serine/threonine-protein kinase 26 (Homo sapiens) (UniProt Q9P289); conditions: at 1 µM;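 also: mean inhibition of MST4 kinase activity, reported from the GSK PKIS inhibitor-set screening panel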
[2] = target: Serine/threonine-protein kinase PAK 1 (Homo sapiens) (UniProt Q13153); conditions: at 0.1 µM
[3] = target: Serine/threonine-protein kinase PAK 1 (Homo sapiens) (UniProt Q13153); conditions: at 1 µM
[4] = target: Serine/threonine-protein kinase PAK 2 (Homo sapiens) (UniProt Q13177); conditions: at 0.1 µM
Serine/threonine-protein kinase PAK 2 (Homo sapiens), sequence (Q13177 whole entry): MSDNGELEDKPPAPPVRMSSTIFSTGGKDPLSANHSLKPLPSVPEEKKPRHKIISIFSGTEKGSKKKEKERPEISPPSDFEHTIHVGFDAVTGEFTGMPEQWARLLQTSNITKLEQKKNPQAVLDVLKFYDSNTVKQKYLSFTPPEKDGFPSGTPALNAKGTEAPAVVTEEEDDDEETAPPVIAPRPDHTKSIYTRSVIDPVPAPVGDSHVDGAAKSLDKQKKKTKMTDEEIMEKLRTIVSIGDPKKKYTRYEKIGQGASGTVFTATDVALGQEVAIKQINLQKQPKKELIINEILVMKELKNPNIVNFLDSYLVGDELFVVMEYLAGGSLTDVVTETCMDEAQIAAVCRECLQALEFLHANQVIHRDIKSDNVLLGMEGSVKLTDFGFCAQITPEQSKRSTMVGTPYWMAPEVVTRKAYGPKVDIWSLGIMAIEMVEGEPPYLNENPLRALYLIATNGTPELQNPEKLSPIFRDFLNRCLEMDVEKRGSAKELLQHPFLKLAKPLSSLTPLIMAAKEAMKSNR

[5] = target: Serine/threonine-protein kinase PAK 2 (Homo sapiens) (UniProt Q13177); conditions: at 1 µM
[6] = target: Serine/threonine-protein kinase PAK 3 (Homo sapiens) (UniProt O75914); conditions: at 0.1 µM
Serine/threonine-protein kinase PAK 3 (Homo sapiens), sequence (O75914 whole entry, looked up): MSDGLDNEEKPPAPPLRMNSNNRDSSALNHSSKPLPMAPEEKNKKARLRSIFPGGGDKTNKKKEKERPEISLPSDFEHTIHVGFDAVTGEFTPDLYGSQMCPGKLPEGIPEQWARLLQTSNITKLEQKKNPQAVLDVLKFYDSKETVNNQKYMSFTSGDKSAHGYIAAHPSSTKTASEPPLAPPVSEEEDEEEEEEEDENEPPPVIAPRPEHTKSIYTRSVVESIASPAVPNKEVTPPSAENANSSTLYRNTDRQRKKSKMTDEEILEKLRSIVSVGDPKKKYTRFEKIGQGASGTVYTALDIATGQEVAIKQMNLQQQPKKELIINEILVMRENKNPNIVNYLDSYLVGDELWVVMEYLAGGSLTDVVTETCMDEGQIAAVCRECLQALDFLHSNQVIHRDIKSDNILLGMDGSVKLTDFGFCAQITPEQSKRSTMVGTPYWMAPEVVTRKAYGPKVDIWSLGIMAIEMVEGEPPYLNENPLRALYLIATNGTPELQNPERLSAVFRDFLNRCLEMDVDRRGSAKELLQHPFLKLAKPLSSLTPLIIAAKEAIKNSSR

[7] = target: Serine/threonine-protein kinase PAK 3 (Homo sapiens) (UniProt O75914); conditions: at 1 µM
[8] = target: Serine/threonine-protein kinase PAK 5 (Homo sapiens) (UniProt Q9P286); conditions: at 0.1 µM
Serine/threonine-protein kinase PAK 5 (Homo sapiens), sequence (Q9P286 whole entry, looked up): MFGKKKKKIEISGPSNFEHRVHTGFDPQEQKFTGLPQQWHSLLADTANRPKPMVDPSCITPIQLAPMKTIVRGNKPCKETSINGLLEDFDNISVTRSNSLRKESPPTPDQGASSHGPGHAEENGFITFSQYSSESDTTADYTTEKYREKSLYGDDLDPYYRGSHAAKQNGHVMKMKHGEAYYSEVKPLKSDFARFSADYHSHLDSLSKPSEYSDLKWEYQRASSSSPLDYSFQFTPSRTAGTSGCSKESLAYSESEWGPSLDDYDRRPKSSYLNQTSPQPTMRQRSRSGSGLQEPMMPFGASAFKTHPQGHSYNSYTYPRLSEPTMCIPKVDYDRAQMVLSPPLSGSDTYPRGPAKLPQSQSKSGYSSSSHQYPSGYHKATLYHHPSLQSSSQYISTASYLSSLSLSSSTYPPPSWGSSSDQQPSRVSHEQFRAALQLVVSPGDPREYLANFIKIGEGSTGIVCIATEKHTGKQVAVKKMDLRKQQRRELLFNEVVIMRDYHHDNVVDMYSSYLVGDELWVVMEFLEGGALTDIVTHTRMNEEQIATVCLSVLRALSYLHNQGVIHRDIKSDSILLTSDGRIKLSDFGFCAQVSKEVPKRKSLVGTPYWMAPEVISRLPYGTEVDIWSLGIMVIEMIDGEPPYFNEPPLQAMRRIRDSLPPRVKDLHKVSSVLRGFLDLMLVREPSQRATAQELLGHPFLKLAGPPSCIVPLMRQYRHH

[9] = target: Serine/threonine-protein kinase PAK 5 (Homo sapiens) (UniProt Q9P286); conditions: at 1 µM
[10] = target: Serine/threonine-protein kinase PAK 6 (Homo sapiens) (UniProt Q9NQU5); conditions: at 0.1 µM
Serine/threonine-protein kinase PAK 6 (Homo sapiens), sequence (Q9NQU5 whole entry, looked up): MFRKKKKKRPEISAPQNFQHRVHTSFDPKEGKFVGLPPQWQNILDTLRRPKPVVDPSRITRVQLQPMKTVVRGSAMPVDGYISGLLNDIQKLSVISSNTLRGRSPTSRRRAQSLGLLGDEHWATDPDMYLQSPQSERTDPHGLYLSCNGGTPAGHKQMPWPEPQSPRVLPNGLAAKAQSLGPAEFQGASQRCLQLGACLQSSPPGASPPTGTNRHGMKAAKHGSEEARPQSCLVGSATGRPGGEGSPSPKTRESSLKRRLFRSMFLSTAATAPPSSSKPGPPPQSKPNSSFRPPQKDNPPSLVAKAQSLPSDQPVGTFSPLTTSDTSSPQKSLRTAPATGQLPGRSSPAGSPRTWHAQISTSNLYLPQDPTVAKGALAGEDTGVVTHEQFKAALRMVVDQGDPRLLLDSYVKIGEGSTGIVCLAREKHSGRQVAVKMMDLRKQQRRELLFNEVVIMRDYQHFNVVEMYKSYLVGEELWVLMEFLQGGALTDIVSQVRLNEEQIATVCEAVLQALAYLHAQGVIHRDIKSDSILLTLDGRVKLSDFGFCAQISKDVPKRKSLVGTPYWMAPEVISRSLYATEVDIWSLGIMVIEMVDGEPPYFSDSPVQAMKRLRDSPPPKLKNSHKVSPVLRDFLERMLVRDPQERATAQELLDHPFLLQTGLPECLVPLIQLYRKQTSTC

[11] = target: Serine/threonine-protein kinase PAK 6 (Homo sapiens) (UniProt Q9NQU5); conditions: at 1 µM
[12] = test system: Tyrosine-protein kinase ABL1 (Homo sapiens), P00519 [E255K]; conditions: at 0.1 µM
[13] = test system: Tyrosine-protein kinase ABL1 (Homo sapiens), P00519 [E255K]; conditions: at 1 µM
[14] = test system: Tyrosine-protein kinase ABL1 (Homo sapiens), P00519 [H396P]; conditions: at 0.1 µM
[15] = test system: Tyrosine-protein kinase ABL1 (Homo sapiens), P00519 [H396P]; conditions: at 1 µM
[16] = test system: Tyrosine-protein kinase ABL1 (Homo sapiens), P00519 [M351T]; conditions: at 0.1 µM
[17] = test system: Tyrosine-protein kinase ABL1 (Homo sapiens), P00519 [M351T]; conditions: at 1 µM
[18] = test system: Tyrosine-protein kinase ABL1 (Homo sapiens), P00519 [Q252H]; conditions: at 0.1 µM
[19] = test system: Tyrosine-protein kinase ABL1 (Homo sapiens), P00519 [Q252H]; conditions: at 1 µM
[20] = test system: Tyrosine-protein kinase ABL1 (Homo sapiens), P00519 [T315I]; conditions: at 0.1 µM

Serine/threonine-protein kinase PAK 1 (Homo sapiens), sequence (Q13153 whole entry): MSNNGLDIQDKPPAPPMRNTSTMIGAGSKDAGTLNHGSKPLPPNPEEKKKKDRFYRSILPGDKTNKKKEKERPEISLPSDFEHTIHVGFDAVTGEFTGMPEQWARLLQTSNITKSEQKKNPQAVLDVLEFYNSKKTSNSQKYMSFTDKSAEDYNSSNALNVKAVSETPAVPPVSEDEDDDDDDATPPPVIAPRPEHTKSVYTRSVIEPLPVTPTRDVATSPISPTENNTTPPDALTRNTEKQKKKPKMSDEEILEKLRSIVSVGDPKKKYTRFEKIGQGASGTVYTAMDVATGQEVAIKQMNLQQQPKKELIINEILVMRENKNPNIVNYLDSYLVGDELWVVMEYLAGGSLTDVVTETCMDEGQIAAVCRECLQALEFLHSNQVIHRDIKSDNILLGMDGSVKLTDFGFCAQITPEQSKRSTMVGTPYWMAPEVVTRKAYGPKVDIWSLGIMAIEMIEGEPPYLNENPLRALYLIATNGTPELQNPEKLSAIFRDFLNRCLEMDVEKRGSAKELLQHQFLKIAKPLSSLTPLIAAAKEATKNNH
Serine/threonine-protein kinase 26 (Homo sapiens), sequence (Q9P289 2-416 limits assumed): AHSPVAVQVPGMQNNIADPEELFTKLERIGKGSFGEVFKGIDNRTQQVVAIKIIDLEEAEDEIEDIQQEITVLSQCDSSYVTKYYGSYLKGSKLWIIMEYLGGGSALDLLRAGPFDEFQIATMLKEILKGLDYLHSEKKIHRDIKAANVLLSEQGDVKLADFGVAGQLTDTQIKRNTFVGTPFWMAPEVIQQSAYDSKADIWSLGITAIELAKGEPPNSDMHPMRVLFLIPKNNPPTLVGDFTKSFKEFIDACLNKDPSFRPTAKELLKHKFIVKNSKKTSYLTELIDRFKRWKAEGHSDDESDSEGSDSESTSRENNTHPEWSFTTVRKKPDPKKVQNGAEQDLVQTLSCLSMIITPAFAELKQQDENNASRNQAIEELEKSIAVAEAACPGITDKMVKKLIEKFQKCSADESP

NS(=O)(=O)c1ccc(N/C=C2\C(=O)Nc3ccc4ncsc4c32)cc1
inhibition [1]: 74.5%
inhibition [2]: 4.98%
inhibition [3]: 7.33%
inhibition [4]: 1.87%
inhibition [5]: 2.66%
inhibition [6]: 5.48%
inhibition [7]: 5.62%
inhibition [8]: 2.66%
inhibition [9]: 4.51%
inhibition [10]: -9.73%
inhibition [11]: -3.07%
inhibition [12]: 3.53%
inhibition [13]: 21.2%
inhibition [14]: 7.89%
inhibition [15]: 31.5%
inhibition [16]: 5.55%
inhibition [17]: 30.6%
inhibition [18]: 9.38%
inhibition [19]: 38.7%
inhibition [20]: 6.29%

CCn1c(-c2nonc2N)nc2c(C#CCN)ncc(OCCCN)c21
inhibition [1]: 2.79%
inhibition [2]: -1.61%
inhibition [3]: 2.32%
inhibition [4]: -1.05%
inhibition [5]: -1.34%
inhibition [6]: -1.06%
inhibition [7]: -0.65%
inhibition [8]: 3.08%
inhibition [9]: 3.52%
inhibition [10]: 17%
inhibition [11]: 2.6%
inhibition [12]: -4.53%
inhibition [13]: -4.45%
inhibition [14]: -4.29%
inhibition [15]: -0.59%
inhibition [16]: -1.57%
inhibition [17]: 1.28%
inhibition [18]: -2.52%
inhibition [19]: 0.94%
inhibition [20]: -2.53%

COc1cccc(-n2ncc3c(N/N=C/c4ccncc4)ncnc32)c1
inhibition [1]: 7.18%
inhibition [2]: 5.78%
inhibition [3]: 7.75%
inhibition [4]: 3.04%
inhibition [5]: 2.37%
inhibition [6]: 5.73%
inhibition [7]: 5.78%
inhibition [8]: 0.19%
inhibition [9]: 6.09%
inhibition [10]: -2.81%
inhibition [11]: -8.53%
inhibition [12]: 77%
inhibition [13]: 93.9%
inhibition [14]: 82.9%
inhibition [15]: 94.9%
inhibition [16]: 82.3%
inhibition [17]: 94%
inhibition [18]: 87.2%
inhibition [19]: 95.7%
inhibition [20]: 42.4%

CCn1c(-c2nonc2N)nc2c(C#CC(C)(C)O)nc(O[C@@H](CN)c3ccccc3)cc21
inhibition [1]: 10.8%
inhibition [2]: 0.39%
inhibition [3]: 14%
inhibition [4]: 7.41%
inhibition [5]: 48.9%
inhibition [6]: -0.59%
inhibition [7]: 15.6%
inhibition [8]: 49.1%
inhibition [9]: 62.2%
inhibition [10]: 59.9%
inhibition [11]: 67.6%
inhibition [12]: -0.39%
inhibition [13]: -0.58%
inhibition [14]: -0.59%
inhibition [15]: -0.29%
inhibition [16]: 0.75%
inhibition [17]: 5.14%
inhibition [18]: -0.46%
inhibition [19]: 0.03%
inhibition [20]: 1.03%

CCn1c(-c2nonc2N)nc2c(C#CC(C)(C)O)ncc(OCC3CCNCC3)c21
inhibition [1]: 3.31%
inhibition [2]: 5.46%
inhibition [3]: 7.18%
inhibition [4]: 2.42%
inhibition [5]: 12.7%
inhibition [6]: 5.37%
inhibition [7]: 7.15%
inhibition [8]: 48.8%
inhibition [9]: 76%
inhibition [10]: 19.2%
inhibition [11]: 69.3%
inhibition [12]: -0.11%
inhibition [13]: 4.95%
inhibition [14]: 1.89%
inhibition [15]: 4.52%
inhibition [16]: -1.14%
inhibition [17]: 5.41%
inhibition [18]: 1.06%
inhibition [19]: 3.85%
inhibition [20]: 0.9%

COc1cccc(COc2cc(-n3cnc4ccccc43)sc2C(N)=O)c1
inhibition [1]: -1.08%
inhibition [2]: 0.1%
inhibition [3]: 2.97%
inhibition [4]: 0.38%
inhibition [5]: 0.1%
inhibition [6]: 0.88%
inhibition [7]: 1.18%
inhibition [8]: -2.95%
inhibition [9]: -5.64%
inhibition [10]: 1.2%
inhibition [11]: -1.23%
inhibition [12]: -0.78%
inhibition [13]: -0.15%
inhibition [14]: -1.23%
inhibition [15]: 3.19%
inhibition [16]: -1.62%
inhibition [17]: 2.97%
inhibition [18]: -0.55%
inhibition [19]: 3.14%
inhibition [20]: -1.92%

NC(=O)c1sc(-n2cnc3cc(C(F)(F)F)ccc32)cc1OCc1ccccc1Br
inhibition [1]: 3.19%
inhibition [2]: 1.15%
inhibition [3]: 2.03%
inhibition [4]: -0.71%
inhibition [5]: -1.57%
inhibition [6]: 1.59%
inhibition [7]: 0.61%
inhibition [8]: 1.54%
inhibition [9]: 0.39%
inhibition [10]: 3.56%
inhibition [11]: 0.31%
inhibition [12]: 2.61%
inhibition [13]: 3.23%
inhibition [14]: 3.11%
inhibition [15]: 3.6%
inhibition [16]: 2.27%
inhibition [17]: 2.72%
inhibition [18]: 1.81%
inhibition [19]: 2.64%
inhibition [20]: 1.04%

Nc1nonc1-c1nc2cnccc2n1C1CCCCC1
inhibition [1]: 3.95%
inhibition [2]: -0.52%
inhibition [3]: -1.25%
inhibition [4]: -2.06%
inhibition [5]: -1.54%
inhibition [6]: -3.57%
inhibition [7]: -2.19%
inhibition [8]: -7.66%
inhibition [9]: -4.63%
inhibition [10]: -0.28%
inhibition [11]: -4.16%
inhibition [12]: -1.63%
inhibition [13]: -0.67%
inhibition [14]: -1.2%
inhibition [15]: -0.69%
inhibition [16]: 1.15%
inhibition [17]: 3.69%
inhibition [18]: -2.14%
inhibition [19]: 1.64%
inhibition [20]: -1.05%

CCn1c(-c2nonc2N)nc2c(C#CC(C)(C)O)ncc(OC[C@@H]3CCCN3)c21
inhibition [1]: -0.64%
inhibition [2]: -0.64%
inhibition [3]: 7.58%
inhibition [4]: 1.99%
inhibition [5]: 16.6%
inhibition [6]: 0.61%
inhibition [7]: 4.06%
inhibition [8]: 12.6%
inhibition [9]: 49.8%
inhibition [10]: 19.1%
inhibition [11]: 58.4%
inhibition [12]: -0.36%
inhibition [13]: -0.79%
inhibition [14]: 1.51%
inhibition [15]: 6.5%
inhibition [16]: -0.07%
inhibition [17]: 1.33%
inhibition [18]: 1.26%
inhibition [19]: -0.4%
inhibition [20]: 0.19%

NS(=O)(=O)c1ccc(-c2ccc3c(NC(=O)C4CC4)n[nH]c3c2)cc1
inhibition [1]: -2.58%
inhibition [2]: 6.54%
inhibition [3]: 2.13%
inhibition [4]: 1.52%
inhibition [5]: 2.07%
inhibition [6]: 2.48%
inhibition [7]: 4.17%
inhibition [8]: 1.07%
inhibition [9]: 2.99%
inhibition [10]: 7.47%
inhibition [11]: 9.03%
inhibition [12]: 2.79%
inhibition [13]: 7.46%
inhibition [14]: 4.05%
inhibition [15]: 17.1%
inhibition [16]: 3.23%
inhibition [17]: 16.9%
inhibition [18]: 6.44%
inhibition [19]: 8.2%
inhibition [20]: 5.41%

COc1cc2c(cc1Nc1nc(Nc3ccsc3C(N)=O)c3cc[nH]c3n1)N(C(=O)CN(C)C)CCC2
inhibition [1]: 0.17%
inhibition [2]: -0.61%
inhibition [3]: 0.73%
inhibition [4]: 1.88%
inhibition [5]: 2.11%
inhibition [6]: 3.92%
inhibition [7]: 7.24%
inhibition [8]: -1%
inhibition [9]: -3.49%
inhibition [10]: 4.98%
inhibition [11]: 5.48%
inhibition [14]: -3.59%
inhibition [15]: -0.29%
inhibition [16]: 1.67%
inhibition [17]: 3.14%
inhibition [18]: 1.29%
inhibition [19]: 3.2%
inhibition [20]: 0.06%

Cc1cc(-c2ccco2)cc(C)c1/C=C/c1cncc(-c2nn[nH]n2)c1
inhibition [1]: 11.6%
inhibition [2]: 1.26%
inhibition [3]: 2.13%
inhibition [4]: -1.09%
inhibition [5]: -0.44%
inhibition [6]: 0.76%
inhibition [7]: 0.92%
inhibition [8]: -7.1%
inhibition [9]: -2.25%
inhibition [10]: 5.79%
inhibition [11]: 3.04%
inhibition [12]: 0.2%
inhibition [13]: 2.01%
inhibition [14]: 1.54%
inhibition [15]: 4.02%
inhibition [16]: 3.02%
inhibition [17]: 4.16%
inhibition [18]: 1.99%
inhibition [19]: 4.16%
inhibition [20]: 0.41%

Fc1ccc(-c2ncn(C3CCNCC3)c2-c2ccnc(Oc3ccccc3)n2)cc1
inhibition [1]: 0.32%
inhibition [2]: 3.79%
inhibition [3]: 1.88%
inhibition [4]: 0.54%
inhibition [5]: 1.48%
inhibition [6]: 1.85%
inhibition [7]: 3.31%
inhibition [8]: 2.66%
inhibition [9]: 2.03%
inhibition [10]: -8.85%
inhibition [11]: -6.64%
inhibition [12]: -0.56%
inhibition [13]: 1.05%
inhibition [14]: 2.03%
inhibition [15]: 1.85%
inhibition [16]: -0.31%
inhibition [17]: -0.15%
inhibition [18]: 1.55%
inhibition [19]: 2.19%
inhibition [20]: -0.76%

COc1cc(C=NNc2ncnc3c2cnn3Cc2ccccc2)ccc1O
inhibition [1]: 2.28%
inhibition [2]: 0.64%
inhibition [3]: -2.75%
inhibition [4]: -2.02%
inhibition [5]: -0.63%
inhibition [6]: -5.99%
inhibition [7]: -4.57%
inhibition [9]: -5.56%
inhibition [10]: -0.81%
inhibition [11]: -8.83%
inhibition [12]: 32.5%
inhibition [13]: 82.7%
inhibition [14]: 52.3%
inhibition [15]: 90%
inhibition [16]: 54.1%
inhibition [17]: 89.2%
inhibition [18]: 57.7%
inhibition [19]: 92.2%
inhibition [20]: 12.6%
